Experimental data reported in PubChem BioAssay (EPA / NIEHS).
Activity calls are given as the source filed them. Rule for the calls: active = hit-call score of the fitted dose curve at least 0.9, where 1 is the maximum; inactive = score below 0.9.

Columns and labels:
[1] = ATG_GLI_CIS: Attagene CIS-FACTORIAL HepG2 Assay for human Zinc Finger Protein GLI1 (AID 2282945); settings: HepG2, Attagene cis-factorial reporter mRNA, GLI element; actives raise or lower the signal
Summary of the method: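 HepG2 cells transiently transfected with cis-promoter multiplexed reporter units report endogenous transcription factor activity. After 24 h chemical exposure, reporter mRNA was quantified by RT-PCR, 6-FAM labelling, HpaI digestion and capillary electrophoresis, with bidirectional fitting against DMSO.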

[2] = ATG_GRE_CIS: Attagene CIS-FACTORIAL HepG2 Assay for human Glucocorticoid Response Elements (GRE) (AID 2282947); settings: HepG2 GRE cis-reporter, Attagene multiplex mRNA; actives raise or lower the signal
Summary of the method: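 HepG2 cells transiently transfected with multiple cis-promoter reporter units measure endogenous TF activity; 24 h compound exposure. Reporter mRNA quantified by RT-PCR, FAM labelling, HpaI digestion and capillary electrophoresis; bidirectional fit vs DMSO baseline.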

[3] = ATG_ISRE_CIS: Attagene CIS-FACTORIAL HepG2 Assay for human Interferon Regulatory Factor 1 (IRF1) binding to an Interferon-Stimulated Response Element (ISRE) (AID 2282948); settings: HepG2 ISRE cis-reporter (Attagene), mRNA transcription readout; actives raise or lower the signal
Summary of the method: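 HepG2 cells transiently transfected with multiplexed cis-promoter reporter units; after 24 h compound exposure, reporter mRNA quantified by RT-PCR, FAM labelling, HpaI digestion and capillary electrophoresis. Bidirectional fit versus DMSO baseline.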

[4] = ATG_M_32_CIS: Attagene CIS-FACTORIAL HepG2 Assay for M32 Transcription Factor (Internal Marker) (AID 2282949); settings: HepG2 Attagene cis-factorial M32 reporter, mRNA; actives raise or lower the signal;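 note: background control marker of the multiplexed CIS panel rather than a real target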
Summary of the method: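 Internal background marker read-out: RT-PCR/capillary electrophoresis fluorescence of reporter transcripts from transiently transfected HepG2 cells after 24 h chemical exposure. Activity fitted bidirectionally relative to DMSO negative control.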

[5] = ATG_M_06_CIS: Attagene CIS-FACTORIAL HepG2 Assay for M06 Transcription Factor (Internal Marker) (AID 2282950); settings: HepG2 Attagene CIS-FACTORIAL M06 internal marker reporter; actives raise or lower the signal
Summary of the method: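 Serves as a background control readout. Transfected HepG2 exposed to compounds for 24 h, then reporter transcripts quantified by fluorescent RT-PCR and capillary electrophoresis. Both directions fitted against DMSO baseline.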

[6] = target: Hypoxia-inducible factor 1-alpha (Homo sapiens) (UniProt Q16665); assay: ATG_HIF1a_CIS: Attagene CIS-FACTORIAL HepG2 Assay for human Hypoxia Inducible Factor 1 (HIF1A) (AID 2282951); settings: HepG2 Attagene cis-factorial HIF1a reporter transcription; actives raise or lower the signal
Sequence of Hypoxia-inducible factor 1-alpha (Homo sapiens) (Q16665 whole entry, looked up): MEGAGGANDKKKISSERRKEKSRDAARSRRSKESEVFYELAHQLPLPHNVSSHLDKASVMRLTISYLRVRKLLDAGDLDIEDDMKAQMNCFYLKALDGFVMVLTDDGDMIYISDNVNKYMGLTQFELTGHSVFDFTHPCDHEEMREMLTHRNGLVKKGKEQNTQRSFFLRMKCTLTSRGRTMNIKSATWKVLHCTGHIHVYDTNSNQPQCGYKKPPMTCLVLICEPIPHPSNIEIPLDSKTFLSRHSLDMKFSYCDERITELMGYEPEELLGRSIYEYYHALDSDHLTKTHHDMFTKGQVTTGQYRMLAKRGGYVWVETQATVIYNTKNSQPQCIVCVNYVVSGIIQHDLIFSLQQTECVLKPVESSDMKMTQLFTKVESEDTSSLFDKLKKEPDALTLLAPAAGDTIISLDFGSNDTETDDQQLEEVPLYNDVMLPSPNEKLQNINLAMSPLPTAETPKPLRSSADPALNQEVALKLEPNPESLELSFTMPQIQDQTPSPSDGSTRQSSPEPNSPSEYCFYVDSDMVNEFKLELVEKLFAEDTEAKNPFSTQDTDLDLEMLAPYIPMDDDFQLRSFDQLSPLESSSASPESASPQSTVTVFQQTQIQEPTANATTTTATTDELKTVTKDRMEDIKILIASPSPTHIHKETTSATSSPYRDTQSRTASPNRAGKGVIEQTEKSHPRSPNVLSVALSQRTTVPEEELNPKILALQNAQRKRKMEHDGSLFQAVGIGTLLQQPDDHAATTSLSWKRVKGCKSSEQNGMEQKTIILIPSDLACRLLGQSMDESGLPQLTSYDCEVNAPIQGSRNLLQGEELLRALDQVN
Summary of the method: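 HepG2 cells transiently transfected with multiplexed cis-promoter reporter units; reporter mRNA read 24 h after dosing by RT-PCR, 6-FAM primer-extension labelling, HpaI digestion and capillary electrophoresis. Bidirectional fit versus DMSO baseline.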

[7] = target: Hepatocyte nuclear factor 6 (Homo sapiens) (UniProt Q9UBC0); assay: ATG_HNF6_CIS: Attagene CIS-FACTORIAL HepG2 Assay for human Hepatocyte Nuclear Factor 6 (HNF6) (AID 2282952); settings: HepG2 Attagene cis-factorial HNF6 reporter transcription; actives raise or lower the signal
Sequence of Hepatocyte nuclear factor 6 (Homo sapiens) (Q9UBC0 whole entry, looked up, the tested form may be a part): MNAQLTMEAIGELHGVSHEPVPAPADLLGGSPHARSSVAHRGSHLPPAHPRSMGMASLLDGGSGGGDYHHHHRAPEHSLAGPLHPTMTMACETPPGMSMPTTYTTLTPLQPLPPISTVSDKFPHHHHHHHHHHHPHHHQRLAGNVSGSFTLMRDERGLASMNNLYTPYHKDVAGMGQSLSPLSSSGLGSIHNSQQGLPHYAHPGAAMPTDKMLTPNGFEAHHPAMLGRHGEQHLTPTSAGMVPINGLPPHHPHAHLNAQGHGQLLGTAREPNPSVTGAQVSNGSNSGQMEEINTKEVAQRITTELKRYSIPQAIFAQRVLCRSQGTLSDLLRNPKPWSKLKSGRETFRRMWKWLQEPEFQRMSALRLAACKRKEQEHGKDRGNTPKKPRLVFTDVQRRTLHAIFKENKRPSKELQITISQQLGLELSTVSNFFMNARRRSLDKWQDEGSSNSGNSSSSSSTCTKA
Summary of the method: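 HepG2 cells transiently transfected with cis-element-driven multiplexed reporter units measuring endogenous transcription factor activity. After 24 h exposure, reporter mRNA quantified by RT-PCR, FAM-labelled fragments and capillary electrophoresis; bidirectional fitting versus DMSO.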

[8] = target: Heat shock factor protein 1 (Homo sapiens) (UniProt Q00613); assay: ATG_HSE_CIS: Attagene CIS-FACTORIAL HepG2 Assay for human Heat Shock Transcription Factor 1 (HSE) (AID 2282953); settings: HepG2 HSE cis-reporter, Attagene RNA transcription; actives raise or lower the signal
Sequence of Heat shock factor protein 1 (Homo sapiens) (Q00613 whole entry, looked up): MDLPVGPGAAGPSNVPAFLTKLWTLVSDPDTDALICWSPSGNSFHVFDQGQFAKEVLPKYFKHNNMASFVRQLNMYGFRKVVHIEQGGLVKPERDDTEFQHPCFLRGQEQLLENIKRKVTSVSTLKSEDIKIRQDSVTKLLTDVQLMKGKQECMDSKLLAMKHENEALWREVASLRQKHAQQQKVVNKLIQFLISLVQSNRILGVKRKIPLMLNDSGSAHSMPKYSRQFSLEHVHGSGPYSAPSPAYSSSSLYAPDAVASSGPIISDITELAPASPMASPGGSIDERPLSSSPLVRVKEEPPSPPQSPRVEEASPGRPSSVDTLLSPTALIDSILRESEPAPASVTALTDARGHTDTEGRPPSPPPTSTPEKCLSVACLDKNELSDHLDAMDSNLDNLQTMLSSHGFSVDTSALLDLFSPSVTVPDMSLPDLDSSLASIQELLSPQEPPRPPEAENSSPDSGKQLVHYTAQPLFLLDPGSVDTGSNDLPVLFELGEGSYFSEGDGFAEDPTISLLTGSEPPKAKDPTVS
Summary of the method: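 Endogenous transcription factor activity in transiently transfected HepG2, read as reporter mRNA by RT-PCR with fluorescent capillary electrophoresis after 24 h. Gain or loss of signal fitted versus DMSO baseline.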

[9] = ATG_MRE_CIS: Attagene CIS-FACTORIAL HepG2 Assay for human Metal Responsive Element (MRE) (AID 2282954); settings: HepG2 MRE cis-reporter transcription, Attagene multiplex; actives raise or lower the signal
Summary of the method: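 HepG2 cells transiently transfected with multiple cis-element reporter units measure endogenous MTF1-driven transcription. After 24 h compound exposure, reporter mRNA is quantified by RT-PCR with 6-FAM labelling, HpaI digestion and capillary electrophoresis; bidirectional fits versus DMSO.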

[10] = ATG_PBREM_CIS: Attagene CIS-FACTORIAL HepG2 Assay for human Phenobarbital-responsive Enhancer Module (PBREM) (AID 2282955); settings: HepG2 PBREM cis-reporter, Attagene multiplexed transcription; actives raise or lower the signal
Summary of the method: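 HepG2 cells transiently transfected with multiple cis-regulated reporter transcription units; endogenous factor activity at the PBREM element measured as reporter mRNA 24 h after dosing, via RT-PCR and capillary electrophoresis of fluorescent fragments; bidirectional fitting versus DMSO.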

[11] = target: Paired box protein Pax-6 (Homo sapiens) (UniProt P26367); assay: ATG_Pax6_CIS: Attagene CIS-FACTORIAL HepG2 Assay for human Paired Box 6 (PAX6) (AID 2282956); settings: HepG2 CIS-FACTORIAL PAX6 reporter transcription, RNA readout; actives raise or lower the signal
Sequence of Paired box protein Pax-6 (Homo sapiens) (P26367 whole entry, looked up): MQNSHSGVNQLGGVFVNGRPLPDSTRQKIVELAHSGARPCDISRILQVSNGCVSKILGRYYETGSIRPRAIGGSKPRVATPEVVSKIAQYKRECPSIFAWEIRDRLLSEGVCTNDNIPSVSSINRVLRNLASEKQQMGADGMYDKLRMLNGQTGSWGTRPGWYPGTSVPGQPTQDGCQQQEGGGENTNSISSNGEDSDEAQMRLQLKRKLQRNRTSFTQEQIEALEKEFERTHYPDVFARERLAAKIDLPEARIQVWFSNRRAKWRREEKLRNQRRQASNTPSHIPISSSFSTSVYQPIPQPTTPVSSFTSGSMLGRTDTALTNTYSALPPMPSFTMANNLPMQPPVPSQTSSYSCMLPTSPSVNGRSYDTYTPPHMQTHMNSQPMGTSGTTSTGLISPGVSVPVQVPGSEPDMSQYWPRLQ
Summary of the method: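 HepG2 cells transiently transfected with multiplexed cis-promoter reporter units (endogenous TF activity) were dosed for 24 h. Reporter mRNA was quantified by RT-PCR, 6-FAM labeling, HpaI digestion and capillary electrophoresis; bidirectional fitting versus DMSO baseline.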

[12] = ATG_PXRE_CIS: Attagene CIS-FACTORIAL HepG2 Assay for human Pregnane X Receptor Element (PXRE) (AID 2282957); settings: HepG2 Attagene CIS-FACTORIAL PXRE reporter, mRNA; actives raise or lower the signal
Summary of the method: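 HepG2 cells transiently transfected with cis-element-driven multiplexed reporter units; after 24 h chemical exposure, reporter mRNA measured by RT-PCR, 6-FAM labelling, HpaI digestion and capillary electrophoresis. Bidirectional fitting relative to DMSO.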

[13] = ATG_RORE_CIS: Attagene CIS-FACTORIAL HepG2 Assay for human RAR-related Orphan Receptor Element (RORE) (AID 2282959); settings: HepG2 Attagene cis-factorial RORE reporter, mRNA; actives raise or lower the signal
Summary of the method: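 HepG2 cells transiently transfected with multiple cis-element reporter transcription units, exposed to chemical for 24 h. Reporter mRNA quantified by RT-PCR, 6-FAM primer-extension labeling, HpaI digestion and capillary electrophoresis; bidirectional fit versus DMSO baseline.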

[14] = ATG_Sox_CIS: Attagene CIS-FACTORIAL HepG2 Assay for human SRY-box transcription factor (SOX) (AID 2282960); settings: HepG2 Attagene cis-factorial SOX reporter, mRNA; actives raise or lower the signal
Summary of the method: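 HepG2 cells transiently transfected with cis-element-driven multiple reporter transcription units, dosed 24 h; reporter mRNA measured by RT-PCR, FAM labelling, HpaI digestion and capillary electrophoresis. Bidirectional fit versus DMSO baseline.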

[15] = target: Transcription factor Sp1 (Homo sapiens) (UniProt P08047); assay: ATG_Sp1_CIS: Attagene CIS-FACTORIAL HepG2 Assay for human Specificity Protein 1 (Sp1) (AID 2282961); settings: HepG2 Sp1 cis-reporter transcription, actives raise or lower the signal
Sequence of Transcription factor Sp1 (Homo sapiens) (P08047 whole entry, looked up): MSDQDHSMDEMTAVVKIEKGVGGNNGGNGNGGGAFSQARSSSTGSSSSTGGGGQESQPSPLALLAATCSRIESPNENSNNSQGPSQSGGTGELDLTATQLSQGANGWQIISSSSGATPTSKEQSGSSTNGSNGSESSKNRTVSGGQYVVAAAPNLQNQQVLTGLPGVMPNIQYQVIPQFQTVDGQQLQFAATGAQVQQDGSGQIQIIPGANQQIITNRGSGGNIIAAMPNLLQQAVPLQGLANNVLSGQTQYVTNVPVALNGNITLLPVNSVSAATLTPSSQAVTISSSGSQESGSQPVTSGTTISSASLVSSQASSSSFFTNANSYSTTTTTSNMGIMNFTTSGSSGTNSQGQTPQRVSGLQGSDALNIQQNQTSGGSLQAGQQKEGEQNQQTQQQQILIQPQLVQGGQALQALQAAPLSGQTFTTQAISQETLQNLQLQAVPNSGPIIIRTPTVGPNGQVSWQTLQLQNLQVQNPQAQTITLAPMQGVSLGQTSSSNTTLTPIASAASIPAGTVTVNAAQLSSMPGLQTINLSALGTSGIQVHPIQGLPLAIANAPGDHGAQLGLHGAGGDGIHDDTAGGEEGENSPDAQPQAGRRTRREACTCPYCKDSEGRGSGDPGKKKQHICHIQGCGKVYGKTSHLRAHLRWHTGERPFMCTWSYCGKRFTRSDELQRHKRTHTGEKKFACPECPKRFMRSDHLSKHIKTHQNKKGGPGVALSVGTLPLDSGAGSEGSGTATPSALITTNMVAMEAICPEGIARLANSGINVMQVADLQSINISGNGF
Summary of the method: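 HepG2 cells transiently transfected with multiple reporter transcription units driven by cis-regulatory elements; Sp1-responsive reporter mRNA measured 24 h after dosing by RT-PCR and capillary electrophoresis fluorescence, fitted bidirectionally against DMSO baseline.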

[16] = ATG_SREBP_CIS: Attagene CIS-FACTORIAL HepG2 Assay for human Sterol Regulatory Element Binding (SREBP) (AID 2282962); settings: HepG2 Attagene cis-factorial SREBP reporter, mRNA; actives raise or lower the signal
Summary of the method: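 HepG2 cells transiently transfected with multiplexed cis-element reporter units report endogenous transcription factor activity. After 24 h of chemical exposure, reporter mRNA was quantified by RT-PCR, 6-FAM labelling, HpaI digestion and capillary electrophoresis; bidirectional fits used DMSO as baseline.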

[17] = target: Signal transducer and activator of transcription 3 (Homo sapiens) (UniProt P40763); assay: ATG_STAT3_CIS: Attagene CIS-FACTORIAL HepG2 Assay for human Signal Transducer and Activator of Transcription 3 (STAT3) (AID 2282963); settings: HepG2, Attagene cis-factorial STAT3 reporter transcription; actives raise or lower the signal
Sequence of Signal transducer and activator of transcription 3 (Homo sapiens) (P40763 whole entry, looked up): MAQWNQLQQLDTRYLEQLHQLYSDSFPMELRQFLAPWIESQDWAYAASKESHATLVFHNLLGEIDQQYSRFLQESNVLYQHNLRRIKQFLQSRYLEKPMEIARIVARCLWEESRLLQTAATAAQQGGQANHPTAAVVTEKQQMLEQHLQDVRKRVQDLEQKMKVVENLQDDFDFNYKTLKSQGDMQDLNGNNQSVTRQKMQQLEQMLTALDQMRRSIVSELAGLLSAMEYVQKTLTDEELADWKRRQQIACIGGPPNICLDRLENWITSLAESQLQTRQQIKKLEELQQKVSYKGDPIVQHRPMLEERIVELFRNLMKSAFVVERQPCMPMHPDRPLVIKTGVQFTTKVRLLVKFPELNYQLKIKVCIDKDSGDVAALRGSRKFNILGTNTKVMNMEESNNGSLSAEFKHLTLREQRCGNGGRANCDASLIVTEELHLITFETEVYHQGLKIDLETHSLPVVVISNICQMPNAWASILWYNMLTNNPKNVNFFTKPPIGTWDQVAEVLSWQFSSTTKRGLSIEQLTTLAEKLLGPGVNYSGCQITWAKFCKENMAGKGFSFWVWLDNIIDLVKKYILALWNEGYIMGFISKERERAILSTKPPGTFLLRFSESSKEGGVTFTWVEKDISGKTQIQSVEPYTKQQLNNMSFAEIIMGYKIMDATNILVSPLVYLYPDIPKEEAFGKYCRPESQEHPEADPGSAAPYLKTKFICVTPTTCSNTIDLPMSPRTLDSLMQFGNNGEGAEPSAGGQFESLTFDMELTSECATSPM
Summary of the method: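 HepG2 cells transiently transfected with cis-element-driven multiple reporter transcription units; after 24 h chemical exposure, reporter mRNA measured by RT-PCR, 6-FAM primer-extension labelling, HpaI digestion and capillary electrophoresis. Bidirectional fitting versus DMSO baseline.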

[18] = ATG_TA_CIS: Attagene CIS-FACTORIAL HepG2 Assay for human TA Basal Promoter (AID 2282964); settings: HepG2 Attagene CIS-factorial TA basal promoter reporter; actives raise or lower the signal
Summary of the method: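 Background-control readout: TA basal promoter reporter mRNA, fitted in both directions relative to DMSO. Measured by RT-PCR and capillary electrophoresis 24 hours after treating HepG2 human liver cells transiently carrying multiplexed cis-regulated reporter constructs.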

[19] = target: Bile acid receptor (Homo sapiens) (UniProt Q96RI1); assay: ATG_IR1_CIS: Attagene CIS-FACTORIAL HepG2 Assay for human Nuclear Receptor Subfamily 1 Group H Member 4 (NR1H4), IR1 submotif (AID 2282946); settings: IR1 reporter transcription, actives raise or lower the signal
Sequence of Bile acid receptor (Homo sapiens) (Q96RI1 whole entry, looked up): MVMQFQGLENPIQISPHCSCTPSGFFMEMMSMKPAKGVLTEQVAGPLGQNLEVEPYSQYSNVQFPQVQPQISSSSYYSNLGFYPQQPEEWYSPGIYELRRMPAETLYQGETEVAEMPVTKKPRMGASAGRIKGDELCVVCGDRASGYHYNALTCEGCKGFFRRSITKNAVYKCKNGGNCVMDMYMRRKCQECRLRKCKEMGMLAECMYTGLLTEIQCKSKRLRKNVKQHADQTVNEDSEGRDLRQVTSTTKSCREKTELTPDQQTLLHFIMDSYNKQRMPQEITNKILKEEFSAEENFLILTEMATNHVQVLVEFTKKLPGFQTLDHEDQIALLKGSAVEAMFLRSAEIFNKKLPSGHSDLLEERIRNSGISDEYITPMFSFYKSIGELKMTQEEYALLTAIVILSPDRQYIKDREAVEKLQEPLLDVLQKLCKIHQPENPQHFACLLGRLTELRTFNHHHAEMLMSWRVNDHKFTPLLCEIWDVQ
Summary of the method: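 Transient MRTU transfection, HepG2; 24 h dosing; RNA → RT-PCR → 6-FAM primer extension → HpaI digest → capillary electrophoresis fluorescence. Gain/loss of signal fitted relative to DMSO.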

[20] = ATG_PPRE_CIS: Attagene CIS-FACTORIAL HepG2 Assay for human Peroxisome Proliferator-activated Response Element (PPRE) (AID 2282958); settings: HepG2 PPRE cis-element reporter, Attagene transcription factor profiling; actives raise or lower the signal
Summary of the method: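 HepG2 cells transiently transfected with multiplexed cis-element reporter units measure endogenous transcription factor activity. After 24 h compound exposure, reporter mRNA is quantified by RT-PCR, 6-FAM labeling, HpaI digestion and capillary electrophoresis; bidirectional fits are made against DMSO baseline.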

Measured: AC50

O=C(O)c1cccc(C[C@@H]2COc3ccc(OCc4nc5cc(F)ccc5s4)cc3[C@@H]2O)c1
active: [3] 163 µM | [8] 168 µM | [9] 154 µM | [11] 135 µM
not listed: [19] | [20]
inactive: all other assays above

Cn1c(=O)c2[nH]cnc2n(C)c1=O
not listed: [2] | [6] | [10]
inactive: all other assays above

CC(C)CC(C)O (stereo not drawn)
not listed: [2]
inactive: all other assays above

OC(CCl)CCl
not listed: [19]
inactive: all other assays above
